Ten compounds from PubChem BioAssay (NCATS) can be followed below.

In assay [1] the target is Cytochrome P450 3A4 (Homo sapiens) (UniProt P08684). Kind of assay: qHTS Assay for Inhibitors and Substrates of Cytochrome P450 3A4 (AID 884). For activity change, negative = inhibition: % is set by controls: 0 for no effect and ±100 for the full control effect. Note: nearly all actives have a fitted effect of over 50% in size. Note: potency is the fitted concentration of half-maximal effect. In short, it runs like this:
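Luminescent readout of luciferin produced by CYP3A4 (20 nM) dealkylation of Luciferin-PPXE, 25 uM (its KM). NADPH-driven reaction ran 60 min at RT after 10 min compound preincubation; data scaled to 57 uM ketoconazole as 100% inhibition.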
In general terms: qHTS replaces the single test concentration by a dilution series.

Assay [2] can be described thus: qHTS Assay for Lipid Storage Modulators (AID 1519; calls by dose curve; for activity change, negative = inhibition: % is set by controls: 0 for no effect and ±100 for the full control effect). The settings on record: Drosophila S3 cells, BODIPY lipid droplet/cell ratio, laser cytometry, cells loaded with oleic acid. Summed up: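 Cells seeded at 5,000 per well were treated with compounds over a concentration series and loaded with oleic acid (400 uM, as added). Lipid droplet fluorescence (488 nm excitation, 500-530 nm channel) was read by laser-scanning cytometry and normalized to 20 uM Triacsin C.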

Assay [3] deals with DNA dC->dU-editing enzyme APOBEC-3G (Homo sapiens) (UniProt Q9HC16). Kind of assay: qHTS for inhibitors of Vif-A3G interactions: Validation (AID 588379). Note: 0% is about no effect. In short, it runs like this: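 Yellow fluorescence (Ex 488, Em 500-530) of Vif-coexpressing HeLa A3G-eYFP cells, scanned by Acumen cytometer, reports blocked A3G degradation. Cells plated at 700/well overnight at 37 deg C before compound addition, then a further overnight compound incubation at 37 deg C.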
DNA dC->dU-editing enzyme APOBEC-3G (Homo sapiens), sequence (Q9HC16 whole entry, looked up): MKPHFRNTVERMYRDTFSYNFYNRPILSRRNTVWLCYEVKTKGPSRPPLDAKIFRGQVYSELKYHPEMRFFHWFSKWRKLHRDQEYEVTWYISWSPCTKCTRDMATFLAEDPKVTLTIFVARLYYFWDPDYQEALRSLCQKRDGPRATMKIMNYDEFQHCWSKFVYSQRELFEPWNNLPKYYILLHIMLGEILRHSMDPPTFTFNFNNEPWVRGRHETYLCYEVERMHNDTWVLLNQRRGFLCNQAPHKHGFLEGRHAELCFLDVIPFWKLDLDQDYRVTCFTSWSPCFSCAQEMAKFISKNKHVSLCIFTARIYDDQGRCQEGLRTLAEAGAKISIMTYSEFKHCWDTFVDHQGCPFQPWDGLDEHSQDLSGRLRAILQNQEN

Assay [4] has as its target Cytochrome P450 3A4 (Homo sapiens) (UniProt P08684). As to the kind of experiment: qHTS Assay for Activators of Cytochrome P450 3A4 (AID 885). Note: nearly all actives have a fitted effect of over 65% in size. Summed up:
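Human CYP3A4 dealkylates Luciferin-PPXE to luciferin, which luciferase detection converts to light. Substrate was at its KM (25uM), buffer 200mM KPO4, reaction 60 min at RT.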

The nature of assay [5]: Confirmation and Secondary Assay for Modulators of Hemoglobin Beta Chain Splicing at IVS2 654 locus (AID 910).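 Note: HeLa cells stably carrying EGFP split by mutant beta-globin IVS2-654 intron; per-well total GFP intensity by laser scanning cytometry after 2-day treatment; % of control where 0% means no effect.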 Summed up:
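Readout: per-well total peak green fluorescence (488 nm ex, 500–520 nm em) from objects 5–250 µm, reflecting correct splicing of an EGFP-654 reporter. Compounds were applied for 2 days at 37 °C to overnight-plated HeLa EGFP-654 cells; controls were DMSO and 500 nM IVS2-654 PNA.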

The nature of assay [6]: Confirmation and Secondary Assay for Modulators of Hemoglobin Beta Chain Splicing at IVS2 705 locus (AID 930).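 Note: HeLa cells stably expressing the EGFP-705 splicing reporter; GFP fluorescence per well restored by corrected splicing of the IVS2-705 intron in EGFP; % of control where 0% means no effect.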 In short, it runs like this: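 Fluorescence gain (488 nm laser, 500-520 nm PMT) reflects restored correct splicing of a mutant IVS2-705 intron inside EGFP in stably transfected HeLa cells after 2-day compound treatment.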
Assay [7] addresses Ubiquitin carboxyl-terminal hydrolase 1 (Homo sapiens) (UniProt O94782). As to the kind of experiment: Inhibitors of USP1/UAF1: Pilot qHTS (AID 504865).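 Note: rhodamine fluorescence freed from ubiquitin-rhodamine substrate followed over time; top concentration of the series differs between compounds; % is set by controls: 0 for no effect and ±100 for the full control effect; nearly all actives have a fitted effect of over 35% in size.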 Summed up: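 USP1/UAF1 complex (1nM) preincubated with compound 15 min at room temperature, then Ub-Rho substrate (150nM final) added. Fluorescence read kinetically at 480/540 nm, 6 reads every 60 seconds. Buffer: 50mM HEPES pH 7.8, 0.5mM EDTA, 0.1 mg/ml BSA, 1mM TCEP, 0.01% Tween-20.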

Assay [8] concerns the target Cytochrome P450 2C9 (Homo sapiens) (UniProt P11712). Kind of assay: qHTS Assay for Inhibitors and Substrates of Cytochrome P450 2C9 (AID 883). Note: potency is the fitted concentration of half-maximal effect; nearly all actives have a fitted effect of over 60% in size. In short, it runs like this: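 Luminescent read-out of deoxyluciferin hydroxylation, normalized to 57uM sulphaphenazole (AC100). Reaction: 10nM enzyme, 100uM Luciferin-H (equal to KM), 25mM KPO4, 10 min compound preincubation, then 60 min with NADPH regeneration, both at 37C.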

Assay [9] concerns the target Alpha-galactosidase (Coffea arabica) (UniProt Q42656). As to the kind of experiment: Counterscreen for Glucocerebrosidase Inhibitors: qHTS Assay for Coffee Bean alpha-Galactosidase at pH 4.5 (AID 957).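 Note: plate controls were enzyme alone for no effect and no enzyme for full effect.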 In short, it runs like this: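 Fluorogenic read-out: 4-methylumbelliferone at Ex 365/Em 440 nm after NaOH/glycine stop (pH 10). Enzyme 2 nM, 4-MU-alpha-galactoside 80 uM, citrate buffer pH 4.5, 20 min RT; normalized to no-enzyme and enzyme controls.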

For assay [10] the target is unchanged. Kind of assay: Counterscreen for Glucocerebrosidase Inhibitors: qHTS Assay for Coffee Bean alpha-Galactosidase at pH 5.9 (AID 998).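 Note: plate controls were uninhibited enzyme for no effect and no-enzyme basal signal for full effect.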 In short, it runs like this: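 Fluorogenic 4-MU substrate hydrolysis, 80 uM substrate and 2 nM coffee bean alpha-galactosidase, pH 5.9 citrate buffer, 20 min at room temperature, then NaOH/glycine stop. Titration 0.7 nM–77 uM, normalized to no-enzyme and enzyme controls, AC50 via Hill equation.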

Assay [11] is described as follows: qHTS assay for small molecule antagonists of retinoid X receptor alpha signaling (AID 588546; active = well fitted inhibition curve with a large enough effect in the signal ratio, with a control signal flat, not every such curve was filed as active; the % refers to the signal ratio; note: potency is the fitted concentration of half-maximal effect;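 for max response: cells stimulated with 9-cis-retinoic acid as agonist; % is set by controls: 0 for no effect and ±100 for the full control effect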). Particulars: HEK293T RXRa-UAS-bla, beta-lactamase ratio, antagonist mode; measured here: W530 green channel, cytotoxicity proxy. In short, it runs like this:
(§1)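 Beta-lactamase reporter inhibition, read as CCF4 fluorescence ratio (ex 405, em 460/530 nm) after 2 h at RT. HEK293T UAS-bla cells, 2500/well, were stimulated with 9-cis-RA at 500 or 100 nM final alongside test compound for 18 h at 37 C.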

The target of assay [12] is Retinoic acid receptor RXR-alpha (Homo sapiens) (UniProt P19793). The assay is described as above. Particulars: HEK293T RXRa-UAS-bla, beta-lactamase ratio, antagonist mode. In short, it runs like this:
as §1

Assay [13] can be described thus: qHTS assay for small molecule activators of the p53 signaling pathway (AID 651743; active = well fitted activation curve with a large enough effect in the signal ratio, not every such curve was filed as active; the % refers to the signal ratio; note: potency is the fitted concentration of half-maximal effect). The settings on record: HCT-116 p53RE-bla, beta-lactamase FRET ratio, 16 h; activation: stronger effect = higher value. In short, it runs like this:
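A beta-lactamase reporter under p53 response element control, stably carried by HCT-116 cells, reported pathway activation. Test compounds were applied for 16 hours at 37 C, and fluorescence was measured 2 hours after adding the B/G FRET substrate.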

Assay [14] is described as follows: qHTS assay for small molecule activators of the nuclear factor-kappa B (NF-kB) signaling pathway (AID 651749; active = well fitted activation curve with a large enough effect in the signal ratio; the % refers to the signal ratio; note: % of control where 0% means no effect). The settings on record: NF-kB-bla ME-180 cells, beta-lactamase FRET ratio, 16 h; activation: stronger effect = higher value. In short, it runs like this: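 FRET-based beta-lactamase detection in ME-180 cells reports NF-kB response-element-driven transcription following overnight (16 hr) compound treatment.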

The nature of assay [15]: qHTS assay for environmental chemicals that activate the Aryl hydrocarbon Receptor (AhR) signaling pathway (AID 651777). Note: % of control where 0% means no effect; nearly all actives have a fitted effect of over 15% in size. The settings on record: 1A2-DRE human hepatoma cells, luciferase, 24 h; activation: stronger effect = higher value. In short, it runs like this:
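Reporter gene assay: hepatoma cells with DRE/CYP1A2-luciferase, 24 hr compound incubation at 37 C, 5% CO2, luminescence after One-Glo (30 min, RT).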

The target in assay [16] is Peroxisome proliferator-activated receptor alpha (Homo sapiens) (UniProt Q07869). Kind of assay: qHTS assay for small molecule agonists of the peroxisome proliferator-activated receptor alpha (PPARalpha) signaling pathway (AID 651778). Note: % of control where 0% means no effect. The settings on record: PathHunter PPARalpha complementation, chemiluminescence, 6 h; stronger effect = higher value. Summed up:
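Chemiluminescence from complemented enzyme reported PPARalpha activation in cells after 6 hr of compound treatment at 37 C. The detection reagent was incubated for 60 min at room temperature, and compounds were scored as agonists.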

The nature of assay [17]: qHTS assay for small molecule agonists of the antioxidant response element (ARE) signaling pathway measured by Nrf2-dependant transcriptional activity (AID 720636; active = well fitted curve in the direction sought with a large enough effect in the repeat runs; an effect the other way counts as inactive or inconclusive;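 note: HepG2 cells with an ARE-driven luciferase reporter; % of control where 0% means no effect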). Summed up: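 Nrf2-dependent transcription is measured in ARE-luc HepG2 cells: compound is applied for 16 hr at 37 C after a 6 hr attachment period, and luciferase activity is quantified by luminescence using ONE-Glo.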

The mark [18] stands for this setting: measured here: cell count channel max response.
Where [19] appears, read: measured here: lipid channel max response.

Results filed as inconclusive are left out. Calls of active or inactive are those of the source. Unless noted, calls come from the whole dose curve; as a rule, active = well fitted curve in the direction sought with a large enough effect; inconclusive = small, poorly fitted or top-dose-only effect, or another doubt; inactive = no such curve, though single readings can be large; an effect the other way counts as inactive or inconclusive.

Cytochrome P450 3A4 (Homo sapiens), sequence (P08684 whole entry, looked up): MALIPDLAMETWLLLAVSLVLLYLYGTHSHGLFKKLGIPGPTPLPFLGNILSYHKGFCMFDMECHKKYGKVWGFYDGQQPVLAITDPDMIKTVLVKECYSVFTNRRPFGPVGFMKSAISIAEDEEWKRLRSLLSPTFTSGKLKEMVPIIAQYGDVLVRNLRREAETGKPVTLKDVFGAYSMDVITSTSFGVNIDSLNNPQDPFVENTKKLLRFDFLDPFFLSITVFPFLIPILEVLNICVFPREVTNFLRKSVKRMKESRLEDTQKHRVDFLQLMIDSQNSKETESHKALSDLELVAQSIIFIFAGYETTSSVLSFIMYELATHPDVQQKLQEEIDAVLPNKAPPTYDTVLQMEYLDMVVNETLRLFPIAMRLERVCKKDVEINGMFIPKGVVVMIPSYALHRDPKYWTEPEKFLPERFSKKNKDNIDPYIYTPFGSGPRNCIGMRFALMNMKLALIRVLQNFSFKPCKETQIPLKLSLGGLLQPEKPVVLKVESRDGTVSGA
Ubiquitin carboxyl-terminal hydrolase 1 (Homo sapiens), sequence (O94782 whole entry, looked up): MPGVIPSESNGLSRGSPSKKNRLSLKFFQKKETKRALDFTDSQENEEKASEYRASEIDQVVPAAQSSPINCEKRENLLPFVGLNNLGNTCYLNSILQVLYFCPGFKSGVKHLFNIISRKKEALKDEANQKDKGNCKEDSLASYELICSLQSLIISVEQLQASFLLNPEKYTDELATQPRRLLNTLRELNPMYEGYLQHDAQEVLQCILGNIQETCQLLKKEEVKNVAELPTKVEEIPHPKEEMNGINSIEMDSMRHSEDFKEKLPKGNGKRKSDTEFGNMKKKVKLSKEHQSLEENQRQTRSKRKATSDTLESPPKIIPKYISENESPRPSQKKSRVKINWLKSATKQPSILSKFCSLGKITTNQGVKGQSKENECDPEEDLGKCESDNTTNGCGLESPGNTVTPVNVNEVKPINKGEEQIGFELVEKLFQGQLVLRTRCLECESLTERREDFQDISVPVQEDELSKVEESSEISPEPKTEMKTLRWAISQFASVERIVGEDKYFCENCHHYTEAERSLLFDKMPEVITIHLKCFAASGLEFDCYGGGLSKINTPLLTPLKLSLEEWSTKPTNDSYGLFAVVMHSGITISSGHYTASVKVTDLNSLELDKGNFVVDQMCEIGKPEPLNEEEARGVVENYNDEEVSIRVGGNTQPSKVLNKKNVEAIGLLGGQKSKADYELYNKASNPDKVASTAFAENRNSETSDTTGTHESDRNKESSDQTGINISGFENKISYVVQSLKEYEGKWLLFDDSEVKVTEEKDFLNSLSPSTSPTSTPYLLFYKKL
Alpha-galactosidase (Coffea arabica), sequence (Q42656 whole entry, looked up): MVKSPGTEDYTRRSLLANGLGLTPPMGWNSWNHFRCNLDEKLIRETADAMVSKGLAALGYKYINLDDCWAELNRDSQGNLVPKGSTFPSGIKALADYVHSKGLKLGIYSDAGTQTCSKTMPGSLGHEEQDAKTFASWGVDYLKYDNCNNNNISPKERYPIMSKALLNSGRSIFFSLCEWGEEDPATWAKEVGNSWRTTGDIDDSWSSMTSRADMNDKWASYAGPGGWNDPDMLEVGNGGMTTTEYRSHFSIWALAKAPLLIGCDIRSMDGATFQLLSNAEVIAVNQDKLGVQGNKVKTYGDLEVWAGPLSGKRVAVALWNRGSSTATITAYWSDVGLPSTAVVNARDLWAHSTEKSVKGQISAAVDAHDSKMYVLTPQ
Cytochrome P450 2C9 (Homo sapiens), sequence (P11712 whole entry, looked up): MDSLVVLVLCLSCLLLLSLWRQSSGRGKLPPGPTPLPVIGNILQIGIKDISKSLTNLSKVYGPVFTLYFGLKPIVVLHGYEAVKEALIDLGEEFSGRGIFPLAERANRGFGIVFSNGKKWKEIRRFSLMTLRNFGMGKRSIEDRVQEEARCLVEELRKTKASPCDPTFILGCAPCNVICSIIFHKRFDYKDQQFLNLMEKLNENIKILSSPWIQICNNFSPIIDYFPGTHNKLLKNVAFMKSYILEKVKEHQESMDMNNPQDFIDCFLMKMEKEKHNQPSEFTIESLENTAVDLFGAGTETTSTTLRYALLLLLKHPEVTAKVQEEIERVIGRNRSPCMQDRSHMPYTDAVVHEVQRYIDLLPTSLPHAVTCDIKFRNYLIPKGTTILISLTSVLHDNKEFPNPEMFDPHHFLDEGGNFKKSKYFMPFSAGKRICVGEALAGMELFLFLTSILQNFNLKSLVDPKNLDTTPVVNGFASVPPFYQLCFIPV
Retinoic acid receptor RXR-alpha (Homo sapiens), sequence (P19793 whole entry, looked up): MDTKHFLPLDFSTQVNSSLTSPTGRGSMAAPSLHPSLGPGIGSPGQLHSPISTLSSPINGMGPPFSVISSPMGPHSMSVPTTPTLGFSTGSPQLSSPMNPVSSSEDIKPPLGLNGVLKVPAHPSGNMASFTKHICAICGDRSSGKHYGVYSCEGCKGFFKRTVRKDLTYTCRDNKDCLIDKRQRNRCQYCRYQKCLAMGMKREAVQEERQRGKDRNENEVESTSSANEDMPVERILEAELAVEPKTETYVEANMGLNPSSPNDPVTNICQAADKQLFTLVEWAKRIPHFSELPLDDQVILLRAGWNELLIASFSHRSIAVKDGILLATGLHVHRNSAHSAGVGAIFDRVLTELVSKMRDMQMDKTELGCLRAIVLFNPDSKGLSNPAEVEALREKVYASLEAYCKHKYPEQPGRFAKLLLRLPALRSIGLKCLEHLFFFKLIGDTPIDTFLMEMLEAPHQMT
Peroxisome proliferator-activated receptor alpha (Homo sapiens), sequence (Q07869 whole entry, looked up): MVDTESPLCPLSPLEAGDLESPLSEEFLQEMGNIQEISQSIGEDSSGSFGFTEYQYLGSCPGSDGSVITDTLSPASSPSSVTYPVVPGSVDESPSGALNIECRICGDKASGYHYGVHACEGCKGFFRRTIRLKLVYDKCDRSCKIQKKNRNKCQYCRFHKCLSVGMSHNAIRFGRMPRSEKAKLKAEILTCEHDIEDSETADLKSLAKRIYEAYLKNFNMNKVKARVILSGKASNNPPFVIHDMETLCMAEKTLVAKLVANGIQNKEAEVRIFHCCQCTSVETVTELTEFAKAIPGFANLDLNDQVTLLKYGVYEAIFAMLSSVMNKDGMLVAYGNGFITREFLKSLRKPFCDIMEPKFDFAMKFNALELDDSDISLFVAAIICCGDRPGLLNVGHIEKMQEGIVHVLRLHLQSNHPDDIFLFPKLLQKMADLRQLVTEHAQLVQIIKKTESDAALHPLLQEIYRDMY

As for `CNC1C2CN3CCC(O2)C13` (stereo not drawn), the Potency result in assay [1] was “inactive”. Further, in [2] (at 57.5 µM (top of the series)), the activity change, negative = inhibition was 3.03% (inactive). Also, the max response was 7.52% in assay [2] (setting [18]) and 11.5% in [2] (setting [19]). The outcome in assay [3] was inactive.
As for `CC(=O)OC1CC(OC(C)=O)[C@]2(C)C(CC(OC(C)=O)[C@]3(C)C2CC[C@@]2(C)C(c4ccoc4)C(=O)C4O[C@]432)C1(C)C` (stereo partly drawn), the Potency in assay [1] was 3.98 µM (active). Moreover, the Potency result in [4], in assay [5] and in assay [6] was “inactive” in each case. In assay [2] (at 57.5 µM (top of the series)), the activity change, negative = inhibition is -15.3% (inactive). Moreover, the max response in [2] (setting [18]) is -13.1%; in assay [2] (setting [19]) it was -24.4%.
For `COc1cc2c(cc1OC)[C@]13CCN4CC5=CCOC6CC(=O)N2[C@@H]1[C@@H]6C5C[C@@H]43` (stereo partly drawn), the Potency result in assay [1] was “inactive”. Moreover, the activity change, negative = inhibition in assay [2] (at 57.5 µM (top of the series)) was -2% (inactive). Also, the max response in assay [2] (setting [18]) and in [2] (setting [19]) was -11.3% each time. Further, the outcome in [3] was inactive.
With `Cc1[nH]c2ccccc2c1CN(C)C`, the Potency in assay [1] was 12.6 µM (active). Besides, the Potency result in assay [4], in [5] and in [6] was “inactive” in each case. In assay [2] (at 57.5 µM (top of the series)), the activity change, negative = inhibition is 11.5% (inactive). The max response in assay [2] (setting [18]) was 9.14%; in assay [2] (setting [19]) it was 21.3%.
Turning to `NCC(=O)c1ccccc1`, the Potency result in [5], in assay [6] and in [7] was “inactive” throughout. The activity change, negative = inhibition in assay [2] (at 57.5 µM (top of the series)) is 8.66% (inactive). In addition, the results for the max response in assay [2] (setting [18]) and in assay [2] (setting [19]) were 23.8% and 35.4%, respectively.
Consider `CC1(C)C(O)CC(O)[C@]2(C)C1CC(O)[C@]1(C)C2CC[C@@]2(C)C(c3ccoc3)OC(=O)C3O[C@]312` (stereo partly drawn), for which the Potency in assay [1] was 12.6 µM (active). For the same compound, the Potency entry in assay [4], in assay [5] and in [6] was “inactive” in each case. Moreover, the activity change, negative = inhibition in [2] (at 57.5 µM (top of the series)) is 0.703% (inactive). Besides, the max response in assay [2] (setting [18]) is 12.6%; in [2] (setting [19]), 16.1%.
Take `CN1CCc2cc3c(cc2C1O)OCO3` (stereo not drawn): the Potency entry in assay [5], in assay [6] and in assay [7] was “inactive” each time. Further, the activity change, negative = inhibition in assay [2] (at 57.5 µM (top of the series)) was 7.6% (inactive). Moreover, the max response in [2] (setting [18]) turned out to be 9.52%; in assay [2] (setting [19]), 18.6%.
Turning to `COc1cc([C@H]2c3cc4c(cc3[C@@H](O)[C@@H]3COC(=O)[C@H]23)OCO4)cc(OC)c1OC`, the Potency in assay [8] was 1.26 µM (active). For the same compound, the compound was classed as inactive in assay [9] and in assay [10]. Besides, the activity change, negative = inhibition in [2] (at 25.7 µM (top of the series)) is -6.44% (inactive). Further, the max response in [2] (setting [18]) is -10.2%; in [2] (setting [19]), -15%.
On to `O=c1cccc2n1CC1CC2CN2CCCCC12` (stereo not drawn), for which the Potency entry in [5], in [6] and in [7] was “inactive” each time. Also, the activity change, negative = inhibition in assay [2] (at 57.5 µM (top of the series)) is 0.982% (inactive). The figures for the max response in assay [2] (setting [18]) and in assay [2] (setting [19]) were 1.81% and 1.59%, respectively.
Turning to `C#CCOS(=O)OC1CCCCC1Oc1ccc(C(C)(C)C)cc1` (stereo not drawn), the Potency result in [1], in assay [5] and in assay [6] was “inactive” in each case. The activity change, negative = inhibition in assay [2] (at 57.5 µM (top of the series)) was 5.08% (inactive). Also, the max response in assay [2] (setting [18]) is 0.489%; in [2] (setting [19]), 8.3%; in [11], 24.4%; in assay [16] it was -1.77% (inactive). The Potency in assay [12] was 7.08 µM (active); in assay [13] it was 5.62 µM (active). For the same compound, the figures for the activation in assay [14] and in assay [15] were 7.07% (inactive) and 0.168% (inactive), respectively. Moreover, the compound was called inactive in assay [17].
